The text below walks through data of PubChem BioAssay (Tox21).

Molecules are shown by their SMILES. Values joined by “and” are separate entries in the source; they are usually repeats but may differ in a detail not shown here. Equal values may be shown once. Unmarked numbers belong to inactive results. Results filed as inconclusive are left out. Entries that show only a call come without a potency. Active and inactive are the calls of the source. The call rests on the fitted dose curve.
Potency means the concentration at half of the fitted maximal effect.

Sequence of Muscarinic acetylcholine receptor M1 (Homo sapiens) (P11229 whole entry, looked up): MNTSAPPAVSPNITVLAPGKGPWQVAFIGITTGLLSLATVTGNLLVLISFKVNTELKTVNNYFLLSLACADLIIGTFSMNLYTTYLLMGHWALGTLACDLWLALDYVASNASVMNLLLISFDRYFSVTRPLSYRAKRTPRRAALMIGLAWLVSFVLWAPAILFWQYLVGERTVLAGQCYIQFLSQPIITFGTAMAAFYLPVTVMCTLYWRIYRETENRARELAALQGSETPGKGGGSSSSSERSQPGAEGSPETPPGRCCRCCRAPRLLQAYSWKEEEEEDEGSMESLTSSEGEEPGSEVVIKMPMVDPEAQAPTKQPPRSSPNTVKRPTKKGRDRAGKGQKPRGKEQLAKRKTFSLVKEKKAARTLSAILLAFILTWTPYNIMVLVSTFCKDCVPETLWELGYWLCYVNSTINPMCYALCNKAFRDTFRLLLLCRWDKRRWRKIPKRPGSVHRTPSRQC

In the first experiment the target is 5-hydroxytryptamine receptor 2A (Homo sapiens) (UniProt P28223). The experiment is described as follows: 5-hydroxytryptamine receptor 2A (HTR2A) small molecule antagonists, cell-based qHTS assay (AID 1963586). Further: nearly all actives have a fitted effect of over 45% in size. To be noted: HTR2A-CHO cells, DOI-induced calcium flux, fluorescence; series mostly up to 61.5 µM. The essentials: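 CHO cells stably expressing human HTR2A were plated for 18 h at 37 C, then loaded with calcium dye for 1 h. Compounds were preincubated 5 min at room temperature before DOI (4 nM solution) was added. Kinetic fluorescence was read for 3 min.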
Sequence of 5-hydroxytryptamine receptor 2A (Homo sapiens) (P28223 whole entry, looked up): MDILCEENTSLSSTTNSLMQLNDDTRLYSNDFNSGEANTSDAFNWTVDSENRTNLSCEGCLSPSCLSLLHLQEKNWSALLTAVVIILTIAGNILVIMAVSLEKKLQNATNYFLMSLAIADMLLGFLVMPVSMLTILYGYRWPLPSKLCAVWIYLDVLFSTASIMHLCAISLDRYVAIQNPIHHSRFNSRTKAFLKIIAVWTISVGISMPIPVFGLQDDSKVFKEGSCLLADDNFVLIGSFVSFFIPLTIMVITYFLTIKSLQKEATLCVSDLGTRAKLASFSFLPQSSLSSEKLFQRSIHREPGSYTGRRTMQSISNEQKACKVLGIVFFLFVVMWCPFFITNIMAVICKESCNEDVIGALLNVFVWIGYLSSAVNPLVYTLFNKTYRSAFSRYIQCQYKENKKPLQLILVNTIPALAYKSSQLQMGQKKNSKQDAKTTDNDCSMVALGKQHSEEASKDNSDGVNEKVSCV
Background: In qHTS, concentration-response curves come from the screen itself.
Consider `NCCc1cnc[nH]1`, for which the Potency entry was “inactive”.
Same read-out and setting: then `Oc1ccc(-c2ccccc2)c(Cl)c1`, with 26.5 µM (active); and `OC(CCN1CCCCC1)(c1ccccc1)C1CC2C=CC1C2` (configuration not stated), with “inactive”; and `O=C(/C=C/c1ccccc1)NCCO`, with “inactive”.
Turning to `CC(C)C=O`, the Potency entry was “inactive”.

The target is the same in a further experiment. The experiment is described as follows: 5-hydroxytryptamine receptor 2A (HTR2A) small molecule agonists, cell-based qHTS assay (AID 1963587). Further: nearly all actives have a fitted effect of over 30% in size. To be noted: HTR2A-CHO cells, calcium flux fluorescence, agonist mode; series mostly up to 76.8 µM. The essentials:
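CHO cells stably expressing human HTR2A, plated 18 h, loaded with calcium dye 1 h at 37 C. Agonist mode: compounds added and intracellular calcium fluorescence recorded kinetically for 2 min at 1 sec intervals.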
With `Cc1ccc(N)cc1O`, the Potency entry was “inactive”.
Turning to `CCCCCCOC(=O)c1ccc(O)cc1`, the Potency result was “inactive”.
On to `CCN(CC)CCCC(C)Nc1ccnc2cc(Cl)ccc12` (configuration not stated), for which the activation is -0.411% [at 7.02 µM] and 1.58% [at 15.9 µM].
Turning to `CCCCCCC(C)OC(=O)COc1nc(F)c(Cl)c(N)c1Cl` (configuration not stated), the Potency result was “inactive”.
Same read-out and setting: then `CCC(CN)=C(c1ccccc1)c1ccccc1`, with 23.9 µM (active); and `CC1(O)CSC(C)(O)CS1` (configuration not stated), with “inactive”; and `CC(=O)NCCCS(=O)(=O)O`, with 18.9 µM (active).
As to `Nc1cccnc1N`, the Potency entry was “inactive”.
Same read-out and setting: with `O=C(O)[C@@H]1CSCN1` the entry was “inactive”; with `O=[N+]([O-])c1ccc(O)cc1`, “inactive”.
Regarding `Cc1ccc(N/N=c2\c(=O)cc/c(=N\Nc3ccc(S(=O)(=O)O)cc3)c2=O)c(C)c1`, the Potency entry is “inactive”.
The same measure, in the same setting: then `CC(C)(C)c1ccc(C(=O)O)cc1`, with “inactive”; and `CCOC(=O)COc1ccc2c(C)c(CCN(CC)CC)c(=O)oc2c1Cl`, with “inactive”.
Still for that read-out and setting: with `O=[N+]([O-])c1ccc(O/N=C/c2cc(Br)c(O)c(Br)c2)c([N+](=O)[O-])c1` the entry was “inactive”; with `NC(N)=NN=C(/C=C/c1ccc([N+](=O)[O-])o1)/C=C/c1ccc([N+](=O)[O-])o1`, “inactive”.
The same measure, in the same setting: then `CC(C)c1ccc2ncccc2c1`, with “inactive”.
For the compound `CCOC(=O)COc1ccc2c(c1)CC(NCC(O)c1cccc(Cl)c1)CC2` (configuration not stated), the Potency was 31.2 µM (active).
`CCc1ccc(O)c(C(C)(C)C)c1`: the Potency was 49 µM (active).
As for `C[C@@H](c1ncncc1F)C(O)(Cn1cncn1)c1ccc(F)cc1F` (some centres not stated), the Potency result was “inactive”.
Still for that read-out and setting: with `O=C(O)Cn1cnnn1` the entry was “inactive”.
Still for that read-out and setting: with `O=C(CC(=O)C(F)(F)F)c1ccccc1` the figure was 49.7 µM (active); with `CN1C[C@H]2c3ccccc3Oc3ccc(Cl)cc3[C@@H]2C1`, 23.9 µM (active); with `CN1CCCN(C(c2ccccc2)c2ccc(Cl)cc2)CC1` (configuration not stated), “inactive”.
Same read-out and setting: with `NCCc1cnc[nH]1` the entry was “inactive”.
For `CCOc1cccc(-n2cc(C(=O)N3CCN(c4cc(C(=O)O)c5ccccc5c4)CC3)nc2-c2ccc(C)cc2)c1`, the Potency is 0.0933 µM (active).
Turning to `OC(CCN1CCCCC1)(c1ccccc1)C1CC2C=CC1C2` (configuration not stated), the Potency entry was “inactive”.
Same read-out and setting: with `O=C(/C=C/c1ccccc1)NCCO` the figure was 21.3 µM (active).
On the same count and under the same terms, with `CC(C)C=O` the entry was “inactive”.

The next experiment addresses Muscarinic acetylcholine receptor M1 (Homo sapiens) (UniProt P11229). The experiment is described as follows: Cholinergic receptor muscarinic 1 (CHRM1) small molecule antagonists, cell-based qHTS assay (AID 1963588). Further: nearly all actives have a fitted effect of over 40% in size. The note with it: CHRM1-CHO antagonist mode, calcium flux fluorescence; series mostly up to 61.5 µM. Summed up:
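Compounds were tested at 15 concentrations in three independent runs. Dye-loaded CHRM1-CHO cells were exposed 5 min at room temperature before stimulation by acetylcholine added at 50nM. Intracellular calcium was read kinetically on FDSS for 3 min.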
In the case of `CCCCCCOC(=O)c1ccc(O)cc1`, the Potency entry was “inactive”.
On the same count and under the same terms, with `CCN(CC)CCCC(C)Nc1ccnc2cc(Cl)ccc12` (configuration not stated) the figure was 2.52 µM (active).
The same measure, in the same setting: with `CCCCCCC(C)OC(=O)COc1nc(F)c(Cl)c(N)c1Cl` (configuration not stated) the entry was “inactive”; with `CCCCCCOc1ccccc1C(N)=O`, “inactive”; with `CC1(O)CSC(C)(O)CS1` (configuration not stated), “inactive”.
As for `CC(=O)NCCCS(=O)(=O)O`, the Potency entry was “inactive”.
On the same count and under the same terms, then `Nc1cccnc1N`, with “inactive”; and `O=C(O)[C@@H]1CSCN1`, with “inactive”; and `O=[N+]([O-])c1ccc(O)cc1`, with “inactive”.
On to `Cc1ccc(N/N=c2\c(=O)cc/c(=N\Nc3ccc(S(=O)(=O)O)cc3)c2=O)c(C)c1`, for which the Potency result is “inactive”.
Same read-out and setting: with `CC(C)(C)c1ccc(C(=O)O)cc1` the entry was “inactive”; with `CCOC(=O)COc1ccc2c(C)c(CCN(CC)CC)c(=O)oc2c1Cl`, 2.59 µM (active).
`NC(N)=NN=C(/C=C/c1ccc([N+](=O)[O-])o1)/C=C/c1ccc([N+](=O)[O-])o1`: the Potency entry was “inactive”.
Regarding `CC(C)c1ccc2ncccc2c1`, the Potency entry is “inactive”.
For `CCc1ccc(O)c(C(C)(C)C)c1`, the Potency was 37.5 µM (active).
For the compound `C=C1C(=C/C=C2\CCC[C@]3(C)[C@@H]([C@H](C)/C=C/[C@@H](O)C4CC4)CC[C@@H]23)C[C@@H](O)C[C@@H]1O`, the Potency result was “inactive”.
The same measure, in the same setting: with `C[C@@H](c1ncncc1F)C(O)(Cn1cncn1)c1ccc(F)cc1F` (some centres not stated) the entry was “inactive”.
The same measure, in the same setting: then `O=C(O)Cn1cnnn1`, with “inactive”; and `O=C(CC(=O)C(F)(F)F)c1ccccc1`, with “inactive”; and `CN1CCCN(C(c2ccccc2)c2ccc(Cl)cc2)CC1` (configuration not stated), with 0.0231 µM (active).
Same read-out and setting: with `NCCc1cnc[nH]1` the entry was “inactive”; with `Oc1ccc(-c2ccccc2)c(Cl)c1`, “inactive”.
Regarding `OC(CCN1CCCCC1)(c1ccccc1)C1CC2C=CC1C2` (configuration not stated), the Potency is 0.0013 µM (active).
Regarding `O=C(/C=C/c1ccccc1)NCCO`, the Potency result was “inactive”.
For `CC(C)C=O`, the Potency result is “inactive”.

A further experiment shares this target. The experiment is described as follows: Cholinergic receptor muscarinic 1 (CHRM1) small molecule agonists, cell-based qHTS assay (AID 1963589). Further: nearly all actives have a fitted effect of over 35% in size. To be noted: CHRM1-CHO cells, agonist mode, calcium flux fluorescence; series mostly up to 76.8 µM. The essentials: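 Homogeneous fluorescence calcium flux, agonist mode. Human M1-expressing CHO cells; compound dosed at 15 concentrations, three independent runs; signal sampled every 1 sec.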
As for `Cc1ccc(N)cc1O`, the Potency result was “inactive”.
Consider `CCN(CC)CCCC(C)Nc1ccnc2cc(Cl)ccc12` (configuration not stated), for which the activation is -0.78% [at 6.97 µM] and -0.406% [at 15.8 µM].
As for `CCCCCCC(C)OC(=O)COc1nc(F)c(Cl)c(N)c1Cl` (configuration not stated), the Potency result was “inactive”.
On the same count and under the same terms, then `CCCCCCOc1ccccc1C(N)=O`, with “inactive”; and `CCC(CN)=C(c1ccccc1)c1ccccc1`, with “inactive”.
Take `CC1(O)CSC(C)(O)CS1` (configuration not stated): the Potency result is “inactive”.
On the same count and under the same terms, then `CC(=O)NCCCS(=O)(=O)O`, with 23.8 µM (active).
For the compound `Nc1cccnc1N`, the Potency entry was “inactive”.
On the same count and under the same terms, with `O=C(O)[C@@H]1CSCN1` the entry was “inactive”.
In the case of `O=[N+]([O-])c1ccc(O)cc1`, the Potency entry is “inactive”.
For `Cc1ccc(N/N=c2\c(=O)cc/c(=N\Nc3ccc(S(=O)(=O)O)cc3)c2=O)c(C)c1`, the Potency entry was “inactive”.
For the compound `CC(C)(C)c1ccc(C(=O)O)cc1`, the Potency result was “inactive”.
In the case of `CCOC(=O)COc1ccc2c(C)c(CCN(CC)CC)c(=O)oc2c1Cl`, the Potency entry was “inactive”.
On the same count and under the same terms, with `O=[N+]([O-])c1ccc(O/N=C/c2cc(Br)c(O)c(Br)c2)c([N+](=O)[O-])c1` the entry was “inactive”; with `NC(N)=NN=C(/C=C/c1ccc([N+](=O)[O-])o1)/C=C/c1ccc([N+](=O)[O-])o1`, “inactive”; with `CC(C)c1ccc2ncccc2c1`, “inactive”.
The same measure, in the same setting: then `CCOC(=O)COc1ccc2c(c1)CC(NCC(O)c1cccc(Cl)c1)CC2` (configuration not stated), with “inactive”; and `CCc1ccc(O)c(C(C)(C)C)c1`, with “inactive”; and `C=C1C(=C/C=C2\CCC[C@]3(C)[C@@H]([C@H](C)/C=C/[C@@H](O)C4CC4)CC[C@@H]23)C[C@@H](O)C[C@@H]1O`, with “inactive”.
Regarding `C[C@@H](c1ncncc1F)C(O)(Cn1cncn1)c1ccc(F)cc1F` (some centres not stated), the Potency result was “inactive”.
The same measure, in the same setting: then `O=C(O)Cn1cnnn1`, with “inactive”; and `O=C(CC(=O)C(F)(F)F)c1ccccc1`, with “inactive”; and `CN1C[C@H]2c3ccccc3Oc3ccc(Cl)cc3[C@@H]2C1`, with “inactive”.
In the case of `CN1CCCN(C(c2ccccc2)c2ccc(Cl)cc2)CC1` (configuration not stated), the Potency result is “inactive”.
On the same count and under the same terms, with `NCCc1cnc[nH]1` the entry was “inactive”.
For the compound `Oc1ccc(-c2ccccc2)c(Cl)c1`, the Potency result is “inactive”.
For `CCOc1cccc(-n2cc(C(=O)N3CCN(c4cc(C(=O)O)c5ccccc5c4)CC3)nc2-c2ccc(C)cc2)c1`, the Potency entry was “inactive”.
For `O=C(/C=C/c1ccccc1)NCCO`, the Potency result was “inactive”.
On to `CC(C)C=O`, for which the Potency result is “inactive”.
